Experiment [1] deals with Thyrotropin-releasing hormone receptor (Homo sapiens) (UniProt P34981). As to the kind of experiment: qHTS assay to identify small molecule agonists of the thyrotropin-releasing hormone receptor (TRHR) signaling pathway (AID 1346891; calls by dose curve; also: series mostly up to about 58 µM). The method in brief:
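HEK293 cells expressing TRHR plated 18 h at 37 C/5% CO2, calcium dye-loaded 2 h at 37 C, then compound added (agonist mode); kinetic calcium fluorescence read 3 min at 1 s intervals; 15 concentrations in triplicate.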

Experiment [2] in a line: Human pregnane X receptor (PXR) small molecule agonists, qHTS cell viability counter screen (AID 1346977). Also: nearly all actives have a fitted effect of over 50% in size. In outline: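 PXR-Luc HepG2 cells (2,000/well, 5% charcoal-stripped FBS) preincubated 5 hr, then exposed to compounds 24 hr at 37 C. Viability read in the same wells by CellTiter-Fluor fluorescence, reagent added at 23 hr, 1 hr incubation.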
A general note: Quantitative high-throughput screening tests each substance at several concentrations.

Experiment [3] in a line: Caspase-3/7 induction in HepG2 cells by small molecules, qHTS assay (AID 1346978). Also: nearly all actives have a fitted effect of over 15% in size. The method in brief:
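Wild-type HepG2 cells (2,000/well) were settled 5 h at 37 C, 5% CO2, then exposed to compounds in DMSO for 17 h. Caspase-3/7 activity was read by luminescence 30 min after adding Caspase-Glo 3/7 reagent at room temperature.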

Experiment [4] is described as follows: Caspase-3/7 induction in CHO-K1 cells by small molecules, qHTS cell viability counter screen (AID 1346979). Also: nearly all actives have a fitted effect of over 35% in size. Also: potency is read from the fitted curve at half-maximal effect. In outline: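 Wild-type CHO-K1 cells (1,500/well) treated with compound after 5 h plating; after 16 h at 37C, viability read as CellTiter-Fluor fluorescence following 1 h reagent incubation, in the same wells as the caspase read.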
Experiment [5] in a line: Caspase-3/7 induction in HepG2 cells by small molecules, qHTS cell viability counter screen (AID 1346981). Also: nearly all actives have a fitted effect of over 30% in size. Also: potency is read from the fitted curve at half-maximal effect. In outline: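 Treatment of HepG2 cells with DMSO-delivered compounds ran 16 hr at 37 C following a 5-hr pre-incubation of 2,000 cells/well. CellTiter-Fluor fluorescence, read after 1 hr, served as the viability measure in a qHTS format.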
Experiment [6] has as its target Nuclear receptor subfamily 1 group I member 2 (Homo sapiens) (UniProt O75469). As to the kind of experiment: Human pregnane X receptor (PXR) small molecule agonists, qHTS assay (AID 1346982). Also: nearly all actives have a fitted effect of over 35% in size. Also: potency is read from the fitted curve at half-maximal effect. The method in brief: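 Stable HepG2 line reporting PXR-mediated CYP3A4 expression via luciferase. Treatment: 24 hr with compounds in DMSO at 37 C. Detection: ONE-Glo luminescence.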

For experiment [7], the target named is Acetylcholinesterase (Homo sapiens) (UniProt P22303). As to the kind of experiment: Acetylcholinesterase (AChE) small molecule antagonists: colormetric cell-based qHTS assay (AID 1347395; calls by dose curve; also: nearly all actives have a fitted effect of over 30% in size; also: potency is read from the fitted curve at half-maximal effect). In outline: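 SH-SY5Y cells attached overnight, exposed to compound 30 min at 37 C, then given DTNB/acetylthiocholine; after 90 min at 37 C, colorimetric thiocholine read gives cellular AChE activity.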
Sequence of Acetylcholinesterase (Homo sapiens) (P22303 whole entry, looked up): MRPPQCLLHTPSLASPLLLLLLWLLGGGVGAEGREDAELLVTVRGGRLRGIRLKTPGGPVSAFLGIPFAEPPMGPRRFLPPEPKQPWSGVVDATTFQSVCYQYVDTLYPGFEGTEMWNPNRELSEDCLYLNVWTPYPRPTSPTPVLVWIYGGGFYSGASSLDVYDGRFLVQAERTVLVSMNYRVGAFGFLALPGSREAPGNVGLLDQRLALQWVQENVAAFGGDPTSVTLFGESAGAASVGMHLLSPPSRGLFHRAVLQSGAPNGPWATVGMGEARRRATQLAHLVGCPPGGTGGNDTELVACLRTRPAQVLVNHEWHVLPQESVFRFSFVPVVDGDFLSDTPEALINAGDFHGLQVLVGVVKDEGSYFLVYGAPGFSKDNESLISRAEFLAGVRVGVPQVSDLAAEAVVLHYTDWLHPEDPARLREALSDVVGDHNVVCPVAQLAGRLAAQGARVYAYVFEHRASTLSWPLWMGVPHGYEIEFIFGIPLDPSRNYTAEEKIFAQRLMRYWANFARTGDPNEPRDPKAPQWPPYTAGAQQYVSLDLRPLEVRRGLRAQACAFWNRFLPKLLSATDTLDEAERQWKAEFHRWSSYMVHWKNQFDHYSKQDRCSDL

Experiment [8] has the same target. As to the kind of experiment: Acetylcholinesterase (AChE) small molecule antagonists: enzyme-based qHTS assay (AID 1347397; calls by dose curve; also: nearly all actives have a fitted effect of over 55% in size; also: potency is read from the fitted curve at half-maximal effect). Particulars: Potency: AChE enzyme activity inhibition. In outline: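 Tox21 library chemicals are tested in qHTS format against recombinant human AChE. The enzyme, dispensed at 50 mU/mL, sits with compound for 30 min at room temperature. A DTNB–acetylthiocholine cocktail follows, and colour is read after 10 min.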

For experiment [9] the target is unchanged. As to the kind of experiment: Acetylcholinesterase (AChE) small molecule antagonists: fluorescence cell-based qHTS assay (AID 1347398; calls by dose curve; also: nearly all actives have a fitted effect of over 50% in size; also: potency is read from the fitted curve at half-maximal effect). The note with it: Potency: AChE activity. The method in brief: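 Cellular AChE inhibition: SH-SY5Y cells treated with test chemical for 30 min at 37 C, then acetylthiocholine hydrolysis followed over 40 min at room temperature via thiocholine-reactive Thiolite Green fluorescence (490/520 nm).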

The target is the same in experiment [10]. As to the kind of experiment: Acetylcholinesterase (AChE) small molecule antagonists: enzyme-based qHTS assay with human liver microsomes (AID 1347399; calls by dose curve; also: nearly all actives have a fitted effect of over 60% in size; also: potency is read from the fitted curve at half-maximal effect). The note with it: Potency: qHTS inhibition. In outline: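 Recombinant human AChE (50 mU/mL in the enzyme mix) and human liver microsomes (0.25 mg/mL final) were preincubated with compound and NADPH (0.25 mg/mL final) for 30 min at 37 C. Acetylthiocholine/DTNB was then added; thiocholine was read colorimetrically after 10 min at room temperature.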

For experiment [11], the target named is Cytochrome P450 2C19 (Homo sapiens) (UniProt P33261). As to the kind of experiment: Cytochrome P450 Family 2 Subfamily C Member 19 (CYP2C19) small molecule antagonists: luciferase reporter qHTS assay (AID 1671197). Also: nearly all actives have a fitted effect of over 65% in size. Also: potency is read from the fitted curve at half-maximal effect. The method in brief:
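Enzyme-substrate mix with proluciferin substrate (P450-Glo CYP2C19 system) preincubated with compounds 10 min at room temperature; NADPH regeneration solution added, 37C for 1 h; detection reagent stops reaction, luminescence read after 20 min. Ketoconazole positive control.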
On the technique in general: A reporter such as luciferase makes a cellular process visible.

The target in experiment [12] is Cytochrome P450 2C9 (Homo sapiens) (UniProt P11712). As to the kind of experiment: Cytochrome P450 Family 2 Subfamily C Member 9 (CYP2C9) small molecule antagonists: luciferase reporter qHTS assay (AID 1671198). Also: nearly all actives have a fitted effect of over 50% in size. Also: potency is read from the fitted curve at half-maximal effect. The method in brief: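 CYP2C9 activity was measured with a P450-Glo proluciferin substrate. Enzyme–substrate mix was held with compound for 10 min at room temperature, then NADPH regeneration solution was added for 1 h at 37C. Luciferin product was read as luminescence.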
Sequence of Cytochrome P450 2C9 (Homo sapiens) (P11712 whole entry, looked up): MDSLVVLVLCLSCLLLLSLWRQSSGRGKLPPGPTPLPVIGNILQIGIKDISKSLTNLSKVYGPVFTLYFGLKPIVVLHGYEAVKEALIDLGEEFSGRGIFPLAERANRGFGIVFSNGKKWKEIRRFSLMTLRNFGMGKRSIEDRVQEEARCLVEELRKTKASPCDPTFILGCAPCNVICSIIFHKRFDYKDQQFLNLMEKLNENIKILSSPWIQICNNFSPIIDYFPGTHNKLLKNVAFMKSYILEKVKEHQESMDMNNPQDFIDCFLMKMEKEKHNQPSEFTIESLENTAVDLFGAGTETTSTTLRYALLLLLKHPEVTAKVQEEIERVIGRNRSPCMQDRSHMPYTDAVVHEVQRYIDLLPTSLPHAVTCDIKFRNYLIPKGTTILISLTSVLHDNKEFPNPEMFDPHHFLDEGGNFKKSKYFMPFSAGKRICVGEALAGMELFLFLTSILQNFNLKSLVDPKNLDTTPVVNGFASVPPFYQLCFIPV

Experiment [13] deals with Cytochrome P450 1A2 (Homo sapiens) (UniProt P05177). As to the kind of experiment: Cytochrome P450 Family 1 Subfamily A Member 2 (CYP1A2) small molecule antagonists: luciferase reporter qHTS assay (AID 1671199). Also: nearly all actives have a fitted effect of over 50% in size. Also: potency is read from the fitted curve at half-maximal effect. In outline: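 Read-out is luminescence from luciferin detection reagent (20 min) proportional to CYP1A2 activity; compounds in DMSO preincubated 10 min with enzyme and proluciferin substrate, then NADPH regeneration solution, 1 h, room temperature.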
Sequence of Cytochrome P450 1A2 (Homo sapiens) (P05177 whole entry, looked up): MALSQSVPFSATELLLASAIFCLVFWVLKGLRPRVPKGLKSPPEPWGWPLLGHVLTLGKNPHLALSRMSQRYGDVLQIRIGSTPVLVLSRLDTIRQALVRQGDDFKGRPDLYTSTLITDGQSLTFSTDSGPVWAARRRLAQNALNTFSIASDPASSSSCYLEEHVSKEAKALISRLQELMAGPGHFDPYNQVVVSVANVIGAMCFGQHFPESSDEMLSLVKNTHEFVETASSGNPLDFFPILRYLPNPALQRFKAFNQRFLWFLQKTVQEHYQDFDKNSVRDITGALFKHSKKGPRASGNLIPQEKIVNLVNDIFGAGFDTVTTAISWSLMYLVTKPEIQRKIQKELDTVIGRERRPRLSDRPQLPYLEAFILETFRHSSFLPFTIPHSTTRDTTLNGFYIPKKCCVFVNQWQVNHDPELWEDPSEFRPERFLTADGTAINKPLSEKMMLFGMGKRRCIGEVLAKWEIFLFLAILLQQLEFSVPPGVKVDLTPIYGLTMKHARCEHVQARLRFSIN

Experiment [14] concerns the target Cytochrome P450 3A4 (Homo sapiens) (UniProt P08684). As to the kind of experiment: Cytochrome P450 Family 3 Subfamily A Member 4 (CYP3A4) small molecule antagonists: luciferase reporter qHTS assay (AID 1671201). Also: nearly all actives have a fitted effect of over 50% in size. Also: potency is read from the fitted curve at half-maximal effect. The method in brief: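 P450-Glo CYP3A4 luminescent assay: compounds preincubated 10 min at room temperature with enzyme and proluciferin substrate, NADPH regeneration added, 1 h room-temperature reaction, stopped with luciferin detection reagent; luminescence read after 20 min. Ketoconazole positive control.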

Experiment [15] addresses Nuclear receptor subfamily 1 group I member 2 (Rattus norvegicus) (UniProt Q9R1A7). As to the kind of experiment: Rat pregnane X receptor (rPXR) activation by small molecules, qHTS assay (AID 1346983). Also: nearly all actives have a fitted effect of over 20% in size. Also: potency is read from the fitted curve at half-maximal effect. Particulars: rPXR luciferase reporter cells, One-Glo luminescence, 24 h; max activation: stronger effect = higher value. In outline: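 Cell-based rPXR luciferase reporter assay, 2,000 cells per well, rested 5hr at 37 C before compound addition in DMSO, then 24 hr at 37 C. One-Glo reagent was added and luminescence read after 30 min at room temperature.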

Experiment [16] addresses Nuclear receptor subfamily 1 group I member 2 (Homo sapiens) (UniProt O75469). As to the kind of experiment: CYP3A4 induction through human pregnane X receptor (PXR) by small molecules, qHTS assay (AID 1346984). Also: nearly all actives have a fitted effect of over 40% in size. In outline: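 After 24 h at 37C with compound, DPX-2 cells (HepG2, co-transfected PXR response element and CYP3A4 promoter-luciferase) got 3uM final P450-Glo Luciferin-IPA for 3 h; One-Glo luminescence followed.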

For experiment [17] the target is unchanged. As to the kind of experiment: Human pregnane X receptor (PXR) activation by small molecules, qHTS assay (AID 1346985). Also: nearly all actives have a fitted effect of over 40% in size. In outline: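 DPX-2 cells (HepG2 co-transfected with a PXR response element and a CYP3A4-promoter luciferase construct) were seeded at 2,000 per well, rested 5 hr at 37C, then exposed to DMSO-dissolved compounds for 24 hr. Activation was read as luciferase luminescence.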

The target in experiment [18] is Cytochrome P450 2D6 (Homo sapiens) (UniProt P10635). As to the kind of experiment: Cytochrome P450 Family 2 Subfamily D Member 6 (CYP2D6) small molecule antagonists: luciferase reporter qHTS assay (AID 1671196). Also: nearly all actives have a fitted effect of over 50% in size. Also: potency is read from the fitted curve at half-maximal effect. In outline: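 Chemicals tested for interference with CYP2D6 activity; proluciferin substrate, NADPH regeneration, 1 h at room temperature, luminescent detection.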
Sequence of Cytochrome P450 2D6 (Homo sapiens) (P10635 whole entry, looked up): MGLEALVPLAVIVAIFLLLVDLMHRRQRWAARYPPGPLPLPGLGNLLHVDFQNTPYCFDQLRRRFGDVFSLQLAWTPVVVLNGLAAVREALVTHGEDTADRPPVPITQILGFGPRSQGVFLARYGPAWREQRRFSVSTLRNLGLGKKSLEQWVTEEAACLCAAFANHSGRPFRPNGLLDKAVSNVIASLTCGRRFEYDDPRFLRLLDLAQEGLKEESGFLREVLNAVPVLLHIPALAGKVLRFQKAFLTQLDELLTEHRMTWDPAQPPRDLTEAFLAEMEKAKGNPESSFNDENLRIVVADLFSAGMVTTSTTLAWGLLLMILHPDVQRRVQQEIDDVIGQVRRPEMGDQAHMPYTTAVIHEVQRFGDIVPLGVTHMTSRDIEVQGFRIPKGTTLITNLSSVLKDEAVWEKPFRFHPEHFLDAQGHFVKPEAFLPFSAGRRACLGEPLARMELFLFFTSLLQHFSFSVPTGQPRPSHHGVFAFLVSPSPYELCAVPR

Experiment [19] concerns the target Voltage-gated inwardly rectifying potassium channel KCNH2 (Homo sapiens) (UniProt Q12809). As to the kind of experiment: Human Ether-a-go-go-Related Gene (hERG) channel small molecule antagonists: fluorescence cell-based qHTS assay (AID 1671200). The method in brief: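 hERG-U2OS cells plated overnight at 37 C, loaded with FluxOR II dye 1 h at RT in dark; after 10 min, thallium stimulus added. Fluorescence (480/540 nm) read kinetically for 2 min at 1 s intervals.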
A general note: The hERG channel carries a current that helps repolarise heart muscle cells.

“And” between values parts separate entries of the source, which are not always exact repeats. Identical values can stand only once. Results filed as inconclusive are left out. Some structures have more than one record in an assay (separate samples or runs), and their calls can disagree. The source made the active and inactive calls. Unless noted, calls follow the shape of the dose curve; as a rule, active = well fitted curve in the direction sought with a large enough effect in the repeat runs; inconclusive = weak or mixed curves; inactive = no such curve, though single readings can be large; an effect the other way counts as inactive or inconclusive.
% is scaled to controls: 0 for no effect and ±100 for the full control effect.

Sequence of Nuclear receptor subfamily 1 group I member 2 (Rattus norvegicus) (Q9R1A7 whole entry, looked up): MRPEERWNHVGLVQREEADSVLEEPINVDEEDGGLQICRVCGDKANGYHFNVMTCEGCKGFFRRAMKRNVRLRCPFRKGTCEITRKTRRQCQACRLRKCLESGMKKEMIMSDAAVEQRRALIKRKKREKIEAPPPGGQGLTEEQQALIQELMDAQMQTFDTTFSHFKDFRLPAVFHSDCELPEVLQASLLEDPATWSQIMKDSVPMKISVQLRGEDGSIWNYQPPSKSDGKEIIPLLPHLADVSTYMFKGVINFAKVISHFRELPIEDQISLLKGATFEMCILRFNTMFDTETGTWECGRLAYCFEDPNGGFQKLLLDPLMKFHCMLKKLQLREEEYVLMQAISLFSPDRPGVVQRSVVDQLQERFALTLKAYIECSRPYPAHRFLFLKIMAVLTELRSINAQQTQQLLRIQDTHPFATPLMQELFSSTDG
Sequence of Cytochrome P450 3A4 (Homo sapiens) (P08684 whole entry, looked up): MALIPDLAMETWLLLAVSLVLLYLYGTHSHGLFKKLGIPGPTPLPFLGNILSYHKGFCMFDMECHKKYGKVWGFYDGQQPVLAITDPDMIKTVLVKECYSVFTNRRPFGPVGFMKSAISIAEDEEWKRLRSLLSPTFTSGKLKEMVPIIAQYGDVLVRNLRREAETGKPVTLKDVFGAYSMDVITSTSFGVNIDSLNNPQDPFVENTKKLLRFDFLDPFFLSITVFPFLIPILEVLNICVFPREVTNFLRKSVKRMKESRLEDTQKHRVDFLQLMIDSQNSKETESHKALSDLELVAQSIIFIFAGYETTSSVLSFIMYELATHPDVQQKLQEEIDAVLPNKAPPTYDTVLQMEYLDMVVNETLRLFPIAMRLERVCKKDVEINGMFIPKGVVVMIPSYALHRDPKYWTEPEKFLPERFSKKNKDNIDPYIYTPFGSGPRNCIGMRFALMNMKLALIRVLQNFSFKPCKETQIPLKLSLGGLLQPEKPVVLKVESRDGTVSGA
Sequence of Thyrotropin-releasing hormone receptor (Homo sapiens) (P34981 whole entry, looked up): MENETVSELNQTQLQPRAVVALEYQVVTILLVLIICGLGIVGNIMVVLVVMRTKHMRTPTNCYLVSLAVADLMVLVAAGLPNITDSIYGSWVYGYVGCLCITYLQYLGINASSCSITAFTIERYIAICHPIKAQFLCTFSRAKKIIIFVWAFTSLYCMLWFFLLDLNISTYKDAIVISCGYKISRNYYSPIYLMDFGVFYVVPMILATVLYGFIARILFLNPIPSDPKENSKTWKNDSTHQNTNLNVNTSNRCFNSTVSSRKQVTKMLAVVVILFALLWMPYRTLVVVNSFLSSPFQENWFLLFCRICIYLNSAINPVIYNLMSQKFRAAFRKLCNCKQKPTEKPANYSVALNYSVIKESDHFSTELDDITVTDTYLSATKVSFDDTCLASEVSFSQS
Sequence of Cytochrome P450 2C19 (Homo sapiens) (P33261 whole entry, looked up): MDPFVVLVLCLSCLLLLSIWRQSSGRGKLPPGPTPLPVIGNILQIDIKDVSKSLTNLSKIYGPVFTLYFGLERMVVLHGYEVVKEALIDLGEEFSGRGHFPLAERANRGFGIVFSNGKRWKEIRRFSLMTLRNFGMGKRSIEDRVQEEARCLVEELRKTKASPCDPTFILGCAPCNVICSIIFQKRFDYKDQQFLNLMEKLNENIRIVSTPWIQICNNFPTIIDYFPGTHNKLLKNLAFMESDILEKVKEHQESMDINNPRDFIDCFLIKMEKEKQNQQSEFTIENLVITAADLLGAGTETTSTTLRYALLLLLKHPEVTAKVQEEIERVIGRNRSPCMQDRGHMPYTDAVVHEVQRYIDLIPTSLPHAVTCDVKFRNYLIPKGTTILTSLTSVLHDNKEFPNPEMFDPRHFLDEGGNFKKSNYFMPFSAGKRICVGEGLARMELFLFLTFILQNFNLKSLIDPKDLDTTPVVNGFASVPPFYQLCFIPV
Sequence of Nuclear receptor subfamily 1 group I member 2 (Homo sapiens) (O75469 whole entry, looked up): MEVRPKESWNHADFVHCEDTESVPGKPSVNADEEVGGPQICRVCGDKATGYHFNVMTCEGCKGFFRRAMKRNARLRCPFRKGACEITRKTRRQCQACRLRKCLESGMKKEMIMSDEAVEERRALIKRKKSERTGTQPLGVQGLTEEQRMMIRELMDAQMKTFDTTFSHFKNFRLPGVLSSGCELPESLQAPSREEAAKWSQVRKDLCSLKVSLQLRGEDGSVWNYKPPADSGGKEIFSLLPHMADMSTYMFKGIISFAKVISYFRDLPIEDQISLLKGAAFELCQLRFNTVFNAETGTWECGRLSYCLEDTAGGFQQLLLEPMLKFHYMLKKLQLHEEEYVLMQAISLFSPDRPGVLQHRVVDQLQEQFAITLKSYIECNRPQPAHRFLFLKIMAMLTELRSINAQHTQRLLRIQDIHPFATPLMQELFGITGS

As to `CCOP(=S)(OCC)Oc1ccc([N+](=O)[O-])cc1`, the outcome in experiment [1] and in experiment [3] was inactive. The Potency result in [2], in experiment [4] and in experiment [5] was “inactive” throughout. The Potency in [6] is 49.2 µM (active); in [7], 64.1 µM (active) and 13.8 µM (active); in [8], 24.5 µM (active); in [9], 71.9 µM (active) and 15.5 µM (active); in experiment [10], 905 nM (active) and 616 nM (active); in experiment [11], 128 nM (active) and 109 nM (active). For the same compound, the Potency in [12] is 1.61 µM (active) and 976 nM (active); in [13], 1.02 µM (active) and 976 nM (active); in experiment [14] it was 2.27 µM (active) and 2.75 µM (active).

`COP(=S)(OC)SCN1C(=O)c2ccccc2C1=O`: the compound was classed as inactive in experiment [1] and in experiment [3]. Moreover, the Potency entry in experiment [2], in experiment [4], in experiment [5], in experiment [6], in experiment [16] and in experiment [17] was “inactive” in each case. The Potency entry in experiment [8], in [9], in experiment [10] and in experiment [19] was “inactive” in each case. Further, the max activation in [15] is -1.79% (inactive). The Potency in experiment [7] was 71.5 µM (active) and 39.9 µM (active); in [18], 35.8 µM (active) and 35.6 µM (active) and 15.5 µM (active); in [11], 715 nM (active) and 710 nM (active) and 436 nM (active); in experiment [12] it was 4.02 µM (active) and 2.52 µM (active) and 1.74 µM (active); in experiment [13], 10.1 µM (active) and 10 µM (active) and 6.92 µM (active).

`Nc1nc(N)nc(NC2CC2)n1`: the result in experiment [1] and in experiment [3] was inactive. The Potency result in [2], in experiment [4], in experiment [5], in [6], in experiment [16] and in experiment [17] was “inactive” each time. For the same compound, the Potency entry in [7], in [8], in [9], in experiment [10], in [18] and in experiment [11] was “inactive” throughout. For the same compound, the Potency entry in [12], in [13], in [19] and in experiment [14] was “inactive” throughout. Further, the max activation in [15] is -4.09% (inactive).

`CC(=O)/C=C/c1ccccc1`: the compound was classed as inactive in experiment [1] and in experiment [3]. Moreover, the Potency entry in experiment [2], in [4], in [5], in experiment [6], in [8] and in experiment [9] was “inactive” each time. In addition, the Potency result in [10], in [12], in experiment [19] and in [14] was “inactive” throughout. In addition, the Potency result in [18] was “inactive and 35.6 µM (active)”; in [11], 78.2 µM (active); in [13], 31.7 µM (active) and 39.9 µM (active).

As to `O=C(O)CCCc1ccc(N(CCCl)CCCl)cc1`, the call in experiment [1] and in experiment [3] was inactive. The Potency entry in experiment [2], in experiment [6], in [8], in [9], in [10] and in [18] was “inactive” each time. In addition, the Potency entry in experiment [11], in experiment [12], in experiment [13], in experiment [19] and in experiment [14] was “inactive” each time. In addition, the Potency in experiment [4] was 34.5 µM (active) and 21.7 µM (active) and 21.1 µM (active); in experiment [5], 54.7 µM (active) and inactive.

`O=[N+]([O-])c1cc([As](=O)(O)O)ccc1O`: the call in [1] and in experiment [3] was inactive. For the same compound, the Potency entry in [2], in [4], in experiment [5], in experiment [6], in [16] and in experiment [17] was “inactive” throughout. In addition, the Potency entry in experiment [7], in [8], in experiment [9], in experiment [10], in experiment [18] and in experiment [11] was “inactive” throughout. The Potency result in experiment [12], in [13], in [19] and in [14] was “inactive” in each case. In [15], the Potency was 12.6 µM (active).

These data come from PubChem BioAssay (Tox21).
